In PubChem BioAssay:
The source made the active and inactive calls.

Key:
[1] = binders of probe aFSTL3 on microarray, primary screen, stem cell growth factor project, biochemical, small-molecule microarray, fluorescence 635/667 (AID 1064); conditions: higher = more signal;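 further: measures binding of the biotinylated anti-FSTL3 antibody to printed compounds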
[2] = binders from COS7 lysate, DM2A8 probe, primary screen, torsin A project, cell lysate, small-molecule microarray, fluorescence 635/667 (AID 1065); conditions: higher = more signal, COS7 lysate expressing mutant human TOR1A
[3] = binders of probe aFGF2 on microarray, primary screen, stem cell growth factor project, biochemical, small-molecule microarray, fluorescence 635/667 (AID 1067); conditions: higher = more signal;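 further: measures binding of biotinylated aFGF2 protein to printed compounds on slides; z-score merges feature fluorescence and signal-to-noise across triplicate slides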
[4] = binders of probe aFGF10 on microarray, primary screen, stem cell growth factor project, biochemical, small-molecule microarray, fluorescence 635/667 (AID 1071); conditions: higher = more signal;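 further: score merges 667 nm spot intensity and signal to noise from triplicate slides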
[5] = target: Neurogenic locus notch homolog protein 2 (Homo sapiens) (UniProt Q04721); test: Notch2 binders on small-molecule microarrays, primary screen, biochemical, small-molecule microarray, 635 nm fluorescence, stem cell growth factors (AID 1073); conditions: Notch2 binding, higher = more signal
[6] = target: Pro-neuregulin-1, membrane-bound isoform (Homo sapiens) (UniProt Q02297); test: NRG1 binders on small-molecule microarrays, primary screen, psychiatric disease protein project, biochemical, small-molecule microarray, fluorescence 635/667 (AID 1075); conditions: NRG1 binding, 635 nm fluorescence, higher = more signal;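 further: score combines 667 nm spot fluorescence with signal to noise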
[7] = system: Neuregulin-1 EGF-like domain; test: binders of neuregulin-1 EGF-like domain, primary screen, biochemical, small-molecule microarray, 635 nm fluorescence (AID 1081); conditions: small-molecule microarray binding, higher = more signal;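 further: binding of the protein to compounds printed on small-molecule microarray slides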
[8] = FRG1 promoter luciferase signal modulators, primary screen, FRG1 inhibition for FSHD, cell-based, C2C12 myotubes, firefly/Renilla luciferase, luminescence (AID 1084); conditions: higher = more signal, called active from +8 up or from −8 down
[9] = binders of probe aFST on microarray, primary screen, stem cell growth factor project, biochemical, small-molecule microarray, fluorescence 635/667 (AID 1086); conditions: higher = more signal;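 further: score merges 667 nm fluorescence with signal-to-noise of each printed compound spot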
[10] = binders of probe aHhip on microarray, primary screen, stem cell growth factor project, biochemical, small-molecule microarray, fluorescence 635/667 (AID 1087); conditions: higher = more signal;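 further: score merges spot fluorescence at 667nm with spot signal to noise ratio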
[11] = system: PRMT1 (protein arginine N-methyltransferase 1); test: PRMT1 binders on small-molecule microarrays, primary screen, biochemical, small-molecule microarray, 635 nm fluorescence (AID 1088); conditions: small-molecule microarray binding, higher = more signal;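 further: binding of Prmt1 protein to compounds spotted on small-molecule microarray slides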
[12] = yeast growth modulation, basal conditions, primary screen, YJM789 clinical isolate, OD600, 24 h (AID 1089);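 further: growth of clinical yeast isolate S. cerevisiae YJM 789 seeded 1000 cells per well; test concentration not given here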; conditions: S. cerevisiae YJM789 growth, higher = more signal, called active from +8 up or from −8 down
[13] = fission yeast growth modulation, primary screen, strain 972, OD600, 24 h, no modulator (AID 1090);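 further: basal condition with compound alone and no growth modifier present; test concentration not given here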; conditions: S. pombe 972 growth, higher = more signal, called active from +8 up or from −8 down
[14] = S. cerevisiae growth modulation with rapamycin, primary screen, strain BY4716, OD600, 96 h (AID 1091); conditions: higher = more signal, called active from +8 up or from −8 down; further: test concentration not given here
[15] = target: Torsin-1A-interacting protein 2 (Homo sapiens) (UniProt Q8NFQ8); test: LULL1 binders on small-molecule microarray, primary screen, cell lysate, human LULL1 lysate, 635/667 nm fluorescence (AID 1092); conditions: hLULL1 lysate binding, 635 nm fluorescence, higher = more signal;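 further: probe is lysate of COS7 cells overexpressing human LULL1; score merges per-feature 667 nm fluorescence with signal-to-noise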
[16] = E. coli growth modulation, two-sided OD650, primary screen, E. coli filamentation project, strain DRC41, 24 h (AID 1093); conditions: OD650, 24 h, higher = more signal, called active from +8 up or from −8 down;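 further: MC1000 strain lacking acrAB efflux and sulA so SOS filamentation is blocked; test concentration not given here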
[17] = small-molecule microarray binders of probe aLefty2, primary screen, biochemical, biotinylated probe, 635/667 nm fluorescence (AID 1094); conditions: higher = more signal;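 further: score merges spot fluorescence near 667 nm with spot signal-to-noise ratio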
[18] = system: Noggin (protein binding on small-molecule microarray); test: Noggin binders on small-molecule microarray, primary screen, biochemical, 635/667 nm fluorescence (AID 1095); conditions: 635 nm fluorescence, higher = more signal;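 further: score merges 667 nm feature fluorescence with signal to noise over triplicate slides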
[19] = target: Neurogenic locus notch homolog protein 3 (Homo sapiens) (UniProt Q9UM47); test: NOTCH3 binders on small-molecule microarray, primary screen, biochemical, 635/667 nm fluorescence (AID 1096); conditions: NOTCH3 binding, 635 nm fluorescence, higher = more signal
[20] = small-molecule microarray binders of probe aEGFR, primary screen, biochemical, biotinylated probe, 635/667 nm fluorescence (AID 1097); conditions: higher = more signal;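 further: probe is a biotinylated anti-EGFR antibody binding compounds printed on slides; score combines fluorescence near 667 nm and signal to noise of each spot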

Sequence of Torsin-1A-interacting protein 2 (Homo sapiens) (Q8NFQ8 whole entry, looked up): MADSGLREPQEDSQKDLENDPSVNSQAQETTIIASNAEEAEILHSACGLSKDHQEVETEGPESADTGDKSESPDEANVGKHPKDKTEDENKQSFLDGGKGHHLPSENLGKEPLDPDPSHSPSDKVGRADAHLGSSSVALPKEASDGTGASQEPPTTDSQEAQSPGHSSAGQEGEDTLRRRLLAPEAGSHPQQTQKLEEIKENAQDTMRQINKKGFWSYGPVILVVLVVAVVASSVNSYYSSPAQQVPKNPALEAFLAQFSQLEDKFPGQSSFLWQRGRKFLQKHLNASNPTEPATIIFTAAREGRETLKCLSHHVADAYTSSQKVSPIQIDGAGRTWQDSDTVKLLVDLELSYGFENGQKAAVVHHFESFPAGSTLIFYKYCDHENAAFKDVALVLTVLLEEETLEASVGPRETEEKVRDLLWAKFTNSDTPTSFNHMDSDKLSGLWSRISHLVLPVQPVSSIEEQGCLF
Sequence of Neurogenic locus notch homolog protein 3 (Homo sapiens) (Q9UM47 whole entry, looked up): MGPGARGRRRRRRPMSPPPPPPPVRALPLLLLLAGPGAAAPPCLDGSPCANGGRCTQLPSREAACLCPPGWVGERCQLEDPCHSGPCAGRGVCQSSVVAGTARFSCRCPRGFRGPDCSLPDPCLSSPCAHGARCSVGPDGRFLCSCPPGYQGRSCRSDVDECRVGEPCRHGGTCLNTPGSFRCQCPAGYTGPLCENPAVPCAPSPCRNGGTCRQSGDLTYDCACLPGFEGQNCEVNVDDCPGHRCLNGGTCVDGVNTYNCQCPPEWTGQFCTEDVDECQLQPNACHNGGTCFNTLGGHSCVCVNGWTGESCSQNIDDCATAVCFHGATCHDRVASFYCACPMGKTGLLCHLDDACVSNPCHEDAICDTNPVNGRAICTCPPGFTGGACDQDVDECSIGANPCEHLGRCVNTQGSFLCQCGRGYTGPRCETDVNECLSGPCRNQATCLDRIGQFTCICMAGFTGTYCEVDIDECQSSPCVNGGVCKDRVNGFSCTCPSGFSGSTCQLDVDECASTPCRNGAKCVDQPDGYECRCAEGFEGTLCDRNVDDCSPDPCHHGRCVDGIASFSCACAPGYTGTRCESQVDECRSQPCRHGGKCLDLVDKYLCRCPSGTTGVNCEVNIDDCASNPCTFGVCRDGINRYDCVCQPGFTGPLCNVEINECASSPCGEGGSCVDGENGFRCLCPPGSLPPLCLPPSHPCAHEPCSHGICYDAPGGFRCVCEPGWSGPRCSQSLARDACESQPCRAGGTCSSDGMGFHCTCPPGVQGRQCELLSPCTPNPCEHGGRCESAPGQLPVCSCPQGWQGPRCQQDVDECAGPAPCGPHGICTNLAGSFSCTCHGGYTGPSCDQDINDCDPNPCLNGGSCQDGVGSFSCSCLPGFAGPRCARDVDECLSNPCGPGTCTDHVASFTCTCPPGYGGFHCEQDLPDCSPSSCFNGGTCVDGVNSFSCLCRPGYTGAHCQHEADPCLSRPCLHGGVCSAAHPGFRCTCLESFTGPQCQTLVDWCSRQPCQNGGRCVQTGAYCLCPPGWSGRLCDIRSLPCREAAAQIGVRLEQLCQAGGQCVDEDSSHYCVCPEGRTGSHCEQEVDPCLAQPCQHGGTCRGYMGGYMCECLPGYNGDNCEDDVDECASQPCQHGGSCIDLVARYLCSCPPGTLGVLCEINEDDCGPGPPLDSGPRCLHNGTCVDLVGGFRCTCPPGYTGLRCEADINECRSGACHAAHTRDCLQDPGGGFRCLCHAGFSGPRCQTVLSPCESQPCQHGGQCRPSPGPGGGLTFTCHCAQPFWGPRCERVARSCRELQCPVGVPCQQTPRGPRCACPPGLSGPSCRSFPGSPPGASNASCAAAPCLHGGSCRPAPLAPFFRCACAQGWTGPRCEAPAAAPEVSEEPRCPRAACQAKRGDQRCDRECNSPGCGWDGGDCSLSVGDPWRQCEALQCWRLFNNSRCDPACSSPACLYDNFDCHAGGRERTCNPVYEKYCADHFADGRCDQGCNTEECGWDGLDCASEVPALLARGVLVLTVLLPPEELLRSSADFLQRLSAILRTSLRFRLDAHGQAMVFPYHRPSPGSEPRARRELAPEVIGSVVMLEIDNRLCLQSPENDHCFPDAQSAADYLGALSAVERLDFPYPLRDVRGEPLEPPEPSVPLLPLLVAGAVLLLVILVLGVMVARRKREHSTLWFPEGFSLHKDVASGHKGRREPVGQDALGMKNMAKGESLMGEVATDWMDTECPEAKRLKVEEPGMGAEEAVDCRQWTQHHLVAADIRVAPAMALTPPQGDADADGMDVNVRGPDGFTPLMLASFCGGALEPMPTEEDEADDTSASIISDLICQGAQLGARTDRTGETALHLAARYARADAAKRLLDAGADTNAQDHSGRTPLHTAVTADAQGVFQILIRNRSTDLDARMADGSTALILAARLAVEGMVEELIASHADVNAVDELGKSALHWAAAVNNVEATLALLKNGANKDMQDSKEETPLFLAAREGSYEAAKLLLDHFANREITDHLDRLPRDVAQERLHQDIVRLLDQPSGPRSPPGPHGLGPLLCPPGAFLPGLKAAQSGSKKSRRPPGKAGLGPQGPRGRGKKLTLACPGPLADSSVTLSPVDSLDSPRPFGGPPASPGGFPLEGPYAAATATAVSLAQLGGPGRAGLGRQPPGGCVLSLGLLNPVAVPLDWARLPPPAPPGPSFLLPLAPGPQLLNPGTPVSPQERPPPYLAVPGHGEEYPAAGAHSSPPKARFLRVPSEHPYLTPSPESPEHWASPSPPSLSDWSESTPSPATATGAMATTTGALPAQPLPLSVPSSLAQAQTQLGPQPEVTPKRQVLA
Sequence of Pro-neuregulin-1, membrane-bound isoform (Homo sapiens) (Q02297 whole entry, looked up, the tested form may be a part, canonical isoform): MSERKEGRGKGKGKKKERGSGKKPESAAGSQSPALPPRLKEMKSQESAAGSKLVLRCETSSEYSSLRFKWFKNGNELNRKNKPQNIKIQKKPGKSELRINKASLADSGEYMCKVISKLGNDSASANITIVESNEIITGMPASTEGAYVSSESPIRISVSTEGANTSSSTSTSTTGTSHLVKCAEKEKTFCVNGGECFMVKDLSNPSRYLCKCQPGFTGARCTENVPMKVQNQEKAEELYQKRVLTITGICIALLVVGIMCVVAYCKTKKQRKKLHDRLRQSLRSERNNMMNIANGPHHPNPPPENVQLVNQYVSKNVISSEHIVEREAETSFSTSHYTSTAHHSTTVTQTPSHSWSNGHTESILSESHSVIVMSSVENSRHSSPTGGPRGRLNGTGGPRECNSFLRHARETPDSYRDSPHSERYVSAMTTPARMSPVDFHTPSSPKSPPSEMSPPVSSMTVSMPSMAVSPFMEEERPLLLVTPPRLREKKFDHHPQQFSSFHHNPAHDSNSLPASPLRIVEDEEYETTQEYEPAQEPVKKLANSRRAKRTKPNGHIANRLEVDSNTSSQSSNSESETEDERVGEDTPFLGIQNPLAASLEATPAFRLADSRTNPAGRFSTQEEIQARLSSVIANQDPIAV

| Compound | composite z-score [1] | composite z-score [2] | composite z-score [3] | composite z-score [4] | composite z-score [5] | composite z-score [6] | composite z-score [7] | z-score [8] | composite z-score [9] | composite z-score [10] | composite z-score [11] | z-score [12] | z-score [13] | z-score [14] | composite z-score [15] | z-score [16] | composite z-score [17] | composite z-score [18] | composite z-score [19] | composite z-score [20] |
| --- | --- | --- | --- | --- | --- | --- | --- | --- | --- | --- | --- | --- | --- | --- | --- | --- | --- | --- | --- | --- |
| COc1ccc(C(O)C2C=CC3C(=O)N(c4ccccc4)C(=O)C3N2Nc2ccc(C(C)C)cc2)cc1OCc1ccccc1 (stereo not given) | 0.838 | 0.369 | 0.227 | 1.08 | 1.61 | 1.26 | 1.1 | -1.44 (inactive) | 1.62 | -0.168 | 1.61 | 0.345 (inactive) | 0.309 (inactive) | -0.707 (inactive) | 2.97 | -3.72 (inactive) | 0.308 | 0.112 | 1.03 | 0.339 |
| COc1cc2c(cc1OC)CN(C(=O)[C@H]1[C@@H]3C(=O)O[C@@H](c4ccccc4)[C@@H](c4ccccc4)N3[C@@H](c3ccc(O)cc3)[C@]13C(=O)Nc1ccc(C#CC4=CCCCC4)cc13)CC2 | -0.0904 | 1.36 | 0.088 | 1.24 | 1.24 | 1.33 | 1.21 | -0.139 (inactive) | 0.827 | 0.421 | 1.51 | 0.203 (inactive) | -2.16 (inactive) | 0.563 (inactive) | 2.83 | 1.64 (inactive) | 0.0857 | 1.12 | 0.913 | 0.143 |
| CN1C(=O)C2C=CC(C(O)c3ccc(-c4ccccc4)s3)N(N(c3ccccc3)c3ccccc3)C2C1=O (stereo not given) | 0.415 | -0.235 | 0.0034 | 0.199 | 1.15 | 0.782 | 0.949 | 0.685 (inactive) | 0.422 | 0.248 | 0.668 | 0.187 (inactive) | 0.947 (inactive) | 1.33 (inactive) | 1.93 | -0.422 (inactive) | 0.164 | -0.132 | 1.12 | -0.0003 |
| [N-]=[N+]=NCc1ccccc1[C@H]1OC(c2ccc(OCCCO)cc2)=N[C@@]1(Cc1ccccc1)C(=O)NCc1ccccc1 | -0.0101 | 0.742 | -0.0184 | 1.27 | 1.24 | 2.05 | 0.921 | -1.5 (inactive) | 0.513 | -0.331 | 1.48 | -1.9 (inactive) | -0.0354 (inactive) | 6.58 (inactive) | 2.86 | 0.84 (inactive) | 0.151 | 0.177 | 1.12 | 0.411 |
| O=C(NCc1ccccc1)[C@@]1(CCS(=O)(=O)c2ccccc2)N=C(c2ccc(OCCCO)cc2)O[C@H]1c1ccccc1 | -0.0744 | 0.345 | 0.115 | 0.488 | 1.56 | 1.82 | 1.19 | -2.73 (inactive) | 1.6 | 0.0274 | 1.56 | 1.72 (inactive) | -0.129 (inactive) | 34.4 (active) | 3.56 | 0.988 (inactive) | 0.215 | 0.878 | 1.06 | 0.116 |
| COCCOC(=O)N1C(=O)[C@@]2(c3cc(C#CC4=CCCCC4)ccc31)[C@H](c1ccc(O)cc1)N1[C@H](c3ccccc3)[C@H](c3ccccc3)OC(=O)[C@H]1[C@@H]2C(N)=O | -0.456 | 0.185 | -0.0899 | 0.54 | 0.592 | 0.324 | 0.978 | 0.189 (inactive) | 0.327 | 0.154 | 1.56 | 0.893 (inactive) | 0.358 (inactive) | 0.918 (inactive) | 1.84 | -0.603 (inactive) | -0.388 | 1.63 | 1.1 | -0.11 |
| CC(C)N1C(=O)c2ccccc2[C@](C)(C(=O)NCc2ccccc2)[C@@H]1c1ccc(CO)cc1 | 0.197 | 0.0699 | -0.157 | -0.158 | -0.463 | -1.06 | 0.744 | -1.03 (inactive) | -0.27 | -0.0994 | 0.0055 | -0.261 (inactive) | -1.16 (inactive) | -0.625 (inactive) | 1.91 | -0.587 (inactive) | 0.0322 | -0.969 | -0.394 | -0.244 |
| COc1ccc(NN2C(C(O)c3ccc([N+](=O)[O-])cc3)C=CC3C(=O)N(C4CCCCC4)C(=O)C32)cc1 (stereo not given) | 0.091 | -0.174 | -0.0782 | 0.389 | 0.901 | 0.348 | 0.755 | -0.068 (inactive) | 0.844 | -0.0346 | 0.849 | 0.346 (inactive) | 0.811 (inactive) | 0.572 (inactive) | 2.69 | -0.103 (inactive) | 0.192 | -0.0162 | 1.09 | -0.143 |
| O=C1OCC=C[C@H]2OC34C=CCN(c5ccc6ccccc6c5)C(=O)[C@H]3N(CCCCCCO)C(=O)[C@@H]4[C@@H]12 (stereo not given in full) | 0.787 | 1.94 | -0.133 | -0.566 | -1.15 | 0.781 | 1.57 | 0.78 (inactive) | -0.302 | -0.226 | -0.518 | -0.966 (inactive) | -0.715 (inactive) | -0.806 (inactive) | 2.62 | -0.133 (inactive) | -0.0493 | -1.33 | -0.435 | -0.256 |
